Values of other authors, collected in PubChem BioAssay AID977611.
Where “and” joins values, the source holds several entries; their conditions need not be identical. Identical values can stand only once. The whole screen tested about 3,900 compounds, of which about 3,900 (100%) were called active. The limit is not given here; nearly all actives have Kd up to about 4200 µM. The set was probably picked from earlier hits. The list shows a part of the results.

Assay: PubChem AID 977611
Conditions: PDB protein-ligand complexes, literature Kd

Row | Compound | Kd
1 | Nc1ncnc2c1ncn2[C@@H]1O[C@H](COP(=O)(O)OP(=O)(O)O)[C@H]2O[C@]3(O[C@H]21)C([N+](=O)[O-])=CC([N+](=O)[O-])=CC3[N+](=O)[O-] (stereo partly drawn) | 2100 nM (active)
2 | NC(=O)c1ccc[n+]([C@@H]2O[C@H](COP(=O)([O-])OP(=O)(O)OC[C@H]3O[C@@H](n4cnc5c(N)ncnc54)[C@H](O)[C@@H]3O)[C@@H](O)[C@H]2O)c1 | 80 µM (active) and 63.7 µM (active)
3 | O=P(O)(O)OC1C(OP(=O)(O)O)C(OP(=O)(O)O)C(OP(=O)(O)O)C(OP(=O)(O)O)C1OP(=O)(O)O (stereo not drawn) | 180 nM (active)
